{"source": "PubChem BioAssay (Tox21)", "note": "A number with no mark means an inactive call. Active and inactive are the calls of the source. The call rests on the fitted dose curve; in most records, active means well fitted curve in the direction sought with a large enough effect in the repeat runs; inconclusive means weak or mixed curves; inactive means flat fitted curve, though single readings scatter. On the % scale 0 is the no-effect control and ±100 the full control effect.", "data": [{"assay": "qHTS assay to test for compound auto fluorescence at 535 nm (green) in HepG2 cells (AID 720675)", "settings": "green autofluorescence 485/535 nm, 1 h; series mostly up to 91.3 µM; fluorescence, % of fluorescein control: at the top concentration", "text": "National Center for Advancing Translational Sciences [NCATS]\nNIH Chemical Genomics Center [NCGC]\nU.S. Environmental Protection Agency [EPA]\nNational Institutes of Environmental Health Sciences [NIEHS]\nNational Toxicology Program [NTP]\nU.S. Food and Drug Administration [FDA]\nCompound auto fluorescence often interferes with screening of the compound library against various biological targets and signaling pathways. Some of these compounds may have fluorophoric properties. Such properties may interfere with the assay outputs resulting in false positives and/or negatives. To decrease such complications and ensure the compound activities are relevant in terms of biological response, the Tox21 10K compound library was screened for auto fluorescence.\nFrom the fluorophores used as reporter signals in our screening assays, the auto fluorescence equivalencies of compounds against three fluorophores have been evaluated: Triamterene, Fluorescein and Rose Bengal sodium for blue, green and red fluorescence, respectively. The fluorescence intensities were measured using Excitation/Emission wavelengths at 405/460nm, 485/535nm and 540/590nm for blue, green and red labels, respectively. This assay includes the green fluorescence data.\nTox21 Assay Protocol Summary:\n2,000 HepG2 cells in 5 uL of culture medium (MEM containing 10% FBS) per well were dispensed into black wall/clear bottom 1536-well plates using a Multidrop Combi Dispenser (ThermoFisher Scientific, Waltham, MA). The assay plates were incubated overnight at 37 C to allow cell attachment to the well bottom, followed by the transfer of 23 nL compound or DMSO vehicle by a pintool work station (Kalypsys , San Diego, CA). After the assay plates were incubated for 1 hr at 37 C and 5% CO2, fluorescence intensities in the assay plates were measured by an Envision (PerkinElmer, Shelton, CT) plate reader using three labels for measuring blue, green and red fluorescence at […] 460, 535 and 590 nm respectively.", "values": [{"smiles": "CC(C)(N)C#N", "fluorescence, % of fluorescein control": "0.104% [at 95.7 µM]"}, {"smiles": "C[N+]1(C)[C@@H]2CC(OC(=O)[C@H](CO)c3ccccc3)C[C@H]1[C@@H]1O[C@@H]12", "note": "(stereo not given in full)", "fluorescence, % of fluorescein control": "0.0052% [at 46 µM]"}, {"smiles": "O=Cc1cccc(Br)c1", "fluorescence, % of fluorescein control": "-0.0417% [at 95.7 µM]"}, {"smiles": "[O-][n+]1cccc(CO)c1", "fluorescence, % of fluorescein control": "-0.0052% [at 46 µM]"}, {"smiles": "CO[C@@]1(NC(=O)C(C(=O)O)c2ccc(O)cc2)C(=O)N2C(C(=O)O)=C(CSc3nnnn3C)CO[C@@H]21", "note": "(stereo not given in full)", "fluorescence, % of fluorescein control": "-0.0745% [at 18.6 µM]"}, {"smiles": "C=COC(=O)C(C)(CC)CCC(C)C", "note": "(stereo not given)", "fluorescence, % of fluorescein control": "-0.0046%"}, {"smiles": "C=C[Si](OC(C)=O)(OC(C)=O)OC(C)=O", "fluorescence, % of fluorescein control": "-0.0565%"}, {"smiles": "COc1ccc2cc1Oc1cc3c(cc1OC)CC[N+](C)(C)[C@H]3Cc1ccc(cc1)Oc1c(OC)c(OC)cc3c1[C@@H](C2)[N+](C)(C)CC3", "fluorescence, % of fluorescein control": "-0.016% [at 46 µM]"}, {"smiles": "CC1=CC(=O)[C@H]2C[C@@H]1C2(C)C", "fluorescence, % of fluorescein control": "-0.006%"}, {"smiles": "Nc1ccn([C@@H]2O[C@H](CO)[C@@H](O)C2O)c(=O)n1", "note": "(stereo not given in full)", "outcome": "inactive"}, {"smiles": "Cc1nc2ccc(CN(C)c3ccc(C(=O)N[C@@H](CCC(=O)O)C(=O)O)s3)cc2c(=O)[nH]1", "outcome": "inactive"}, {"smiles": "Cc1ccc(-c2ncc(Cl)cc2-c2ccc(S(C)(=O)=O)cc2)cn1", "fluorescence, % of fluorescein control": "0.015% [at 46 µM]"}, {"smiles": "CCC1C(=O)OCC1Cc1cncn1C", "note": "(stereo not given)", "fluorescence, % of fluorescein control": "0.02% [at 46 µM]"}, {"smiles": "CC(C)[C@H]1CC[C@@H](C)CC1=O", "fluorescence, % of fluorescein control": "-0.0306%"}, {"smiles": "CCCCCCCCCCCCCCC(=O)O", "fluorescence, % of fluorescein control": "0.0803%"}, {"smiles": "CC(=O)c1ccc2ccccc2c1", "fluorescence, % of fluorescein control": "-0.0472%"}, {"smiles": "C[C@H]1[C@H](NC(=O)/C(=N/OC(C)(C)C(=O)O)c2csc(N)n2)C(=O)N1S(=O)(=O)O", "note": "(stereo in doubt)", "fluorescence, % of fluorescein control": "-0.201% [at 18.6 µM]"}, {"smiles": "CC1=NN(c2cccc(S(=O)(=O)O)c2)C(=O)C1", "fluorescence, % of fluorescein control": "0.0244%"}, {"smiles": "CC(C)NNC(=O)c1ccncc1", "fluorescence, % of fluorescein control": "0.0092% [at 46 µM]"}, {"smiles": "CCOC(=O)CCC(=O)OCC", "fluorescence, % of fluorescein control": "0.0053%"}, {"smiles": "Nc1ccn([C@@H]2O[C@H](CO)[C@@H](O)[C@@H]2O)c(=O)n1", "fluorescence, % of fluorescein control": "0.0193%"}, {"smiles": "CC(C)(C)OC(=O)c1cccc(N)c1", "fluorescence, % of fluorescein control": "0.0936% [at 95.7 µM]"}, {"smiles": "CCCCCCCCN1CCCC1=O", "fluorescence, % of fluorescein control": "0.0758%"}, {"smiles": "C1CCC2=NCCCN2CC1", "fluorescence, % of fluorescein control": "0.0159%"}, {"smiles": "CC1(C)[C@@H]2CC[C@@]1(C)[C@H](O)C2", "fluorescence, % of fluorescein control": "0.0412%"}, {"smiles": "CC(C)C(=O)OC(=O)C(C)C", "fluorescence, % of fluorescein control": "-0.0546%"}, {"smiles": "Clc1cc(Cl)c(Cl)nc1Cl", "fluorescence, % of fluorescein control": "0.0402%"}, {"smiles": "CCCCCCCCCCCCCCCCCCO", "fluorescence, % of fluorescein control": "-0.126% [at 46 µM]"}, {"smiles": "O=S(=O)(O)c1cccc2c(S(=O)(=O)O)cccc12", "fluorescence, % of fluorescein control": "0.0542%"}, {"smiles": "O=[N+]([O-])c1ccc(/C=N\\O)o1", "fluorescence, % of fluorescein control": "-0.123% [at 46 µM]"}, {"smiles": "CO/N=C(\\C(=O)N[C@@H]1C(=O)N2C(C(=O)O)=C(CSc3nc(=O)c(O)nn3C)CS[C@H]12)c1csc(N)n1", "fluorescence, % of fluorescein control": "0.0124% [at 46 µM]"}, {"smiles": "Nc1ccccn1", "fluorescence, % of fluorescein control": "-0.139%"}, {"smiles": "O=S(=O)(O)c1cc(O)c(O)c(S(=O)(=O)O)c1", "fluorescence, % of fluorescein control": "0.0707%"}, {"smiles": "C[N+]12CCC(CC1)C(OC(=O)C(O)(c1ccccc1)c1ccccc1)C2", "note": "(stereo not given)", "fluorescence, % of fluorescein control": "-0.0019% [at 18.6 µM]"}, {"smiles": "CCCn1cc[n+](C)c1C", "fluorescence, % of fluorescein control": "0.0856% [at 95.7 µM]"}, {"smiles": "CCN[C@H]1C[C@H](C)S(=O)(=O)c2sc(S(N)(=O)=O)cc21", "fluorescence, % of fluorescein control": "0.0267% [at 46 µM]"}, {"smiles": "C[N+](C)(CCOc1ccccc1)Cc1cccs1", "fluorescence, % of fluorescein control": "-0.0053% [at 46 µM]"}, {"smiles": "COc1cc(C(=O)OC(COCCC(C)C)CN2CCOCC2)cc(OC)c1OC", "note": "(stereo not given)", "fluorescence, % of fluorescein control": "0.0497% [at 46 µM]"}, {"smiles": "Cc1ccnc(NS(=O)(=O)c2ccc(N)cc2)n1", "fluorescence, % of fluorescein control": "0.0423% [at 18.6 µM]"}, {"smiles": "COc1cc2c(cc1OC)-c1cc3ccc(OC)c(OC)c3c[n+]1CC2", "fluorescence, % of fluorescein control": "0.174%"}]}]}
